# Assay outcomes from PubChem BioAssay.
# H9c2 protect: cardioprotection against H2O2-induced cell death, primary screen, uHTS, H9c2 cells, ATPLite luminescence | H9c2 cardiomyocytes, H2O2 injury protection, 2 h | protection from H2O2 cell death, % at 20 µM | actives 0.63% (n = 360,000) | AID 588492, 2011;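 active = compounds giving at least 50% protection of heart cells from peroxide-induced death in the single-dose screen, raw or plate-pattern-corrected value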;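 note: 0% = DMSO wells with peroxide and 100% = DMSO wells without peroxide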
# PfM18AAP inh: PfM18AAP inhibitors, malaria aminopeptidase, primary screen, biochemical, QFRET, recombinant enzyme; H-Glu-NHMec fluorogenic cleavage; AID 1822, 2009; inhibition, % at 7.35 µM; M18 aspartyl aminopeptidase (Plasmodium falciparum 3D7); actives 1.2% (n = 290,000);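 active = inhibition above the campaign mean inhibition over all tested compounds plus 3 SD, cut at about 28% in these data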;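 note: 0% = plate median of test compound wells and 100% = 2 mM ZnCl2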
# PfG6PD inh: PfG6PD enzyme inhibitors, primary screen, biochemical, fluorescence intensity, uHTS. glucose-6-phosphate dehydrogenase-6-phosphogluconolactonase (Plasmodium falciparum 3D7). PfGluPho enzyme, NADPH resazurin-diaphorase fluorescence. inhibition, % at 20 µM. actives 0.78% (n = 350,000);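 active = inhibition reaching at least a set limit at 20 µM in the primary screen, cut at about 59% in these data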;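 note: 0% = DMSO wells with substrate and 100% = DMSO wells lacking glucose-6-phosphate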
# PHOSPHO1 inh: PubChem AID 1565. recombinant PHOSPHO1, absorbance phosphatase assay. actives 1.1% (n = 290,000). inhibition, % at 13.3 µM. Phosphoethanolamine/phosphocholine phosphatase (Homo sapiens), Q8TCT1; in the data active = inhibition above about 60%
# Target sequence (Q8TCT1 whole entry, looked up): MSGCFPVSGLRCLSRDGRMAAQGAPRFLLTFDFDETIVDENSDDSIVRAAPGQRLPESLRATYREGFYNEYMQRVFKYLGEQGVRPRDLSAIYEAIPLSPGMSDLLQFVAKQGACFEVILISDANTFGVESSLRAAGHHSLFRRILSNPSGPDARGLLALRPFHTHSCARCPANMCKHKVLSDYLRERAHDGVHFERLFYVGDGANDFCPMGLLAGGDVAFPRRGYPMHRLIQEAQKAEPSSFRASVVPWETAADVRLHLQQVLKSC
# ALR inh: inhibitors of human ALR sulfhydryl oxidase, primary screen, biochemical, H2O2 detection, HRP-luminol luminescence, single point. AID 485317, 2010. actives 3.8% (n = 290,000). FAD-linked sulfhydryl oxidase ALR (Homo sapiens), P55789. purified ALR, DTT oxidation. inhibition, % (concentration not given with the values);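 active = mean replicate inhibition above about 79%, with every replicate also reaching it, limit read from the data; inconclusive = only one of the two criteria met; inactive = mean below limit and not every replicate reaching it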
# Target sequence (P55789 whole entry, looked up): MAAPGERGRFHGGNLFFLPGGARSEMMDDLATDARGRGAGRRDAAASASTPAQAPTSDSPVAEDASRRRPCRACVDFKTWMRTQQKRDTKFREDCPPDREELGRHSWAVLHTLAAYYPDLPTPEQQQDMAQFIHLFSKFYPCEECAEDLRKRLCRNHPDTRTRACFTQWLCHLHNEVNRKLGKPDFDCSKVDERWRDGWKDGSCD
# An asterisk follows results filed as active; ? = inconclusive; nt = no result given. Shown are actives, neighbours in structure and some others; about 5.6% of the full set was active somewhere.
SMILES,H9c2 protect,PfM18AAP inh,PfG6PD inh,PHOSPHO1 inh,ALR inh
Cc1ccn(CC(=O)N/N=C/c2cc([N+](=O)[O-])ccc2O)n1,67*,5,-41,14,1
O=S(=O)(c1ccccc1)N1CCN(c2nc(-c3cccnc3)nc3ccccc23)CC1,58*,nt,-14,nt,nt
O=C(CSc1ccc2c(c1)OCCO2)Nc1cccnc1,-26,-12,-4,2,99*
CCOc1ccc(CSC(CC(=O)O)C(=O)O)cc1 (stereo not given),-7,-7,-21,17,98*
CC(C)C(NC(=O)/C(=C/c1ccco1)NC(=O)c1ccc(Br)o1)C(=O)O (stereo not given),3,15,3,nt,0
COc1ccc(CCNC(=O)c2cc(C)oc2C)cc1OC,-2,-3,11,36,-2
CCc1ccc(NC(=O)N(CCN2CCOCC2)Cc2ccc3c(c2)CCCN3CC)cc1,1,9,18,8,99*
CCC(C)N(C(=O)CSc1ccc(NC(C)=O)cc1)C1CCS(=O)(=O)C1 (stereo not given),1,6,-18,-7,88*
CC(C)(C)OC(=O)N1CCC[C@H]1c1nnc(SCC(=O)Nc2cccc(Cl)c2)o1,1,1,16,6,?
Cc1ccc2nc(NC(=O)CSc3nncc(=O)n3N)sc2c1,-10,10,1,-4,99*
N#Cc1cc2c(nc1SCc1nc3ccccc3[nH]1)CCC2,nt,5,nt,74*,12
O=C(CN1CCN(c2ccccc2)CC1)Nc1ccc2c(c1)OCCO2,7,-7,-5,24,55
O=C(CNS(=O)(=O)c1ccccc1)N/N=C\c1ccc(Cl)cc1,-2,4,1,4,nt
CCc1ccc(-c2nc(CS(=O)CC(=O)NCCCN3CCOCC3)c(C)o2)cc1 (stereo not given),-1,-2,5,23,100*
CCOc1cc(/C=N/NC(=O)C(C)Sc2ccccc2)ccc1O (stereo not given),-1,5,4,45,99*
CCCN1CCN(S(=O)(=O)c2ccc3c(c2)NC(=O)C(C)C(=O)N3)CC1 (stereo not given),0,-13,-7,23,-2
COc1ccc(/C=N/Nc2nc(N3CCCC3)nc(N3CCCC3)n2)cc1O,6,-8,-6,20,99*
CCCn1c(SCC(=O)N(C)C2CCCCC2)n[nH]c1=O,1,nt,-3,nt,nt
Cc1oc2c(c1C(=O)NCc1cccnc1)C(=O)c1ccccc1C2=O,nt,6,103*,12,-57
CN(C)CCn1c2c(c(SCC(=O)Nc3ccc4c(c3)OCCO4)nc1=O)CCC2,3,nt,1,nt,97*
COc1ccc(NC(=O)C2CCCCC2)cc1S(=O)(=O)N1CCOCC1,3,nt,-11,nt,-4
Cc1ccc(S(=O)(=O)c2nc(NN(C)C)sc2Cl)cc1,-8,12,6,-2,97*
Nc1nc2c(s1)CCc1c-2cnn1-c1ccccc1,-13,-2,98*,106*,20
Cc1ccccc1CS(=O)(=O)CCC(=O)NCCCN1CCN(c2ccccc2F)CC1,-16,-16,-14,-27,8
Cc1oc(-c2ccccc2F)nc1CS(=O)CC(=O)NCc1ccc(F)cc1 (stereo not given),23,-5,-18,23,99*
SMILES,H9c2 protect,PfM18AAP inh,PfG6PD inh,PHOSPHO1 inh,ALR inh
O=C(N/N=C/c1cc(Cl)ccc1O)c1ccccc1Br,77*,3,-11,-22,nt
Cc1ccc(COn2c(-c3ccc(Cl)cc3)nc3ccc([N+](=O)[O-])cc32)cc1,-18,6,53,17,-1
O=C(OCc1ccc(Cl)c(Cl)c1)c1ccc[nH]1,-7,1,-4,40,0
CCOC(=O)C1=C(N)Oc2cc(O)ccc2C1c1ccc(Br)cc1 (stereo not given),4,-8,14,14,2
COc1cc(C(O)c2nc(-c3ccc(N(C)C)cc3)cs2)ccc1F (stereo not given),-23,nt,nt,nt,nt
CCCCNC(=O)c1onc(CSc2ccc(F)cc2)c1C(=O)O,0,-8,-6,3,11
CCCCCNC(=O)CSC1=N/C(=C\c2ccc(Cl)c(Cl)c2)C(=O)N1CC,-2,7,-6,14,-5
Oc1ccc(Cl)cc1C=Nc1ccc2c3c(cccc13)CC2,91*,7,40,1,nt
O=C1CCCN1c1ccc(N2CCCC2=O)cc1,-6,-3,-3,24,-4
Cc1ccc(CNC(=O)COC(=O)c2ccc(S(=O)(=O)NCc3ccco3)cc2)cc1,2,nt,3,nt,1
COc1ccc(S(=O)(=O)N2CCOCC2)cc1NC(=O)c1cccs1,2,nt,-7,nt,-5
COc1ccc(NC(=O)Nc2ccc(O)c3ccccc23)cc1,nt,nt,72*,nt,26
Cc1[nH]c(-c2ccc(F)cc2)cc1C(=O)N1CCN(c2cccc(Cl)c2)CC1,-4,4,12,9,-2
COc1cc(/C=N/NC(=O)c2ccncc2)ccc1OCC(=O)Nc1ccc(C)c(C)c1,52*,6,-7,42,-5
COc1cccc(-c2nc(CS(=O)(=O)CC(=O)NCCCOC(C)C)c(C)o2)c1,6,-1,1,-10,94*
CC(C)CC(=O)Nc1nnc(S(=O)(=O)N2c3ccccc3CC2C)s1 (stereo not given),-3,3,-33,10,-4
C[C@H](CO)N1C[C@H](C)[C@@H](CN(C)C(=O)c2ccccn2)Oc2cc(Br)ccc2S1(=O)=O,2,nt,10,nt,nt
CCOc1ccc(N(CC(=O)Nc2cccc(OC)c2)S(=O)(=O)c2c(C)noc2C)cc1,-3,-9,19,2,-188
Cc1ccc(-c2csc(Nc3ccc(C(=O)O)cc3)[n+]2Cc2ccccc2)cc1,-3,2,-36,62*,-6
CCN(Cc1ccc(OC)c(F)c1)C(=O)CCl,-12,-6,-5,34,97*
C(=Nc1ccc(N2CCOCC2)cc1)c1c[nH]c2ccccc12,3,10,26,36,99*
Cc1ccc(N2CCN(C(=O)N3CCCC3)CC2)cc1Cl,-6,-1,-14,0,98*
CSc1ccc(CN2CCC(C)(Oc3ccccc3)C2)cc1 (stereo not given),2,nt,nt,nt,nt
CCOc1ccccc1NC(=O)c1ccc2c(c1)C(=O)N(CC)C2=O,8,-2,-14,40,-2
O=C(CCN1CCc2ccccc2C1)c1ccc2c(c1)OCCO2,-18,-9,5,-1,98*
COc1ccc(-c2nc(CSCC(=O)N3CCc4ccccc4C3)c(C)o2)cc1OC,15,3,22,0,98*
COc1ccc(C(=O)CSc2ccc(-c3ccco3)nn2)cc1,-3,-26,23,-1,?
CCOc1ccc(C(=O)COC(=O)Cn2[nH]c(=O)c3ccccc3c2=O)cc1,78*,nt,18,nt,nt
CCCCCN(C(=O)CCC(=O)OCC(=O)NCCc1ccccc1)c1c(N)n(CCCC)c(=O)[nH]c1=O,0,nt,0,nt,nt
